# Key:
# Assay in all cases: DAPPL (digital affinity profiling via proximity ligation, sequencing); 10 mM Tris-HCl pH 7.5, 50 mM NaCl, 1 mM DTT, 4% glycerol, room temperature, 30 min; GST-TFs on glutathione beads, 16-mer random dsDNA library, 0.1% formaldehyde crosslink after washing; high values mean tight binding
# FEV = target: T1, FEV (Homo sapiens, UniProt Q99581 1-238); conditions: protein: recombinant; tags: N-terminal GST; dsDNA, one strand shown
# T1 sequence: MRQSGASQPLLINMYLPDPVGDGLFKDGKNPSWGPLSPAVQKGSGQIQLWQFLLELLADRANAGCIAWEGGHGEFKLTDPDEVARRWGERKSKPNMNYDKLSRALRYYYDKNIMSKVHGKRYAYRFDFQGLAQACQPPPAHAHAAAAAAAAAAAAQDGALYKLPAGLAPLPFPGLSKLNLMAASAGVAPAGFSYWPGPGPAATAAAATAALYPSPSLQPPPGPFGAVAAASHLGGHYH
# Outline: (§1)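 After expression in yeast as GST fusions, human transcription factors were bound to glutathione beads, DNA-barcoded and mixed with a tag-only sample. The pools were incubated with 200 nmole of a 16-mer random double-stranded DNA library in Tris/NaCl/DTT/glycerol buffer (30 min, room temperature), washed and crosslinked with 0.1% formaldehyde. Proximity ligation with BsaI/T4 ligase ran for 1 h at 37 °C, before PCR amplification and sequencing on an Illumina NextSeq500. Binding signal is a hexamer's read frequency for a factor divided by its frequency for the tag-only sample.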
# ETV5 = ETV5 (Homo sapiens, UniProt P41161 1-510); conditions: protein: recombinant; tags: N-terminal GST; dsDNA, one strand shown
# Outline: as §1
# HSF1 = HSF1 (Homo sapiens, UniProt Q00613 1-529); conditions: protein: recombinant; tags: N-terminal GST; chain copies: 3; dsDNA, one strand shown
# Outline: as §1
# SPIC = target: T2, SPIC (Homo sapiens, UniProt Q8N5J4 1-248); conditions: protein: recombinant; tags: N-terminal GST; dsDNA, one strand shown
# T2 sequence: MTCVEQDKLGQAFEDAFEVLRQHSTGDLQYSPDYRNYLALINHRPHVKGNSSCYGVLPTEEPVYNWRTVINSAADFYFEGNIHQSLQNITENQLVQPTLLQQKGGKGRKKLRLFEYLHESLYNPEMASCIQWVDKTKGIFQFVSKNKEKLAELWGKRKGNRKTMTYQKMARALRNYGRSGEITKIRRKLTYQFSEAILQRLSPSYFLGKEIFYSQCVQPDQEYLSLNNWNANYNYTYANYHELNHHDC
# Outline: as §1
# ELF4 = ELF4 (Homo sapiens, UniProt Q99607 1-663); conditions: protein: recombinant; tags: N-terminal GST; dsDNA, one strand shown
# Outline: as §1
# ELK4 = target: T3, ELK4 (Homo sapiens, UniProt P28324-2 1-405); conditions: protein: recombinant; tags: N-terminal GST; dsDNA, one strand shown
# T3 sequence: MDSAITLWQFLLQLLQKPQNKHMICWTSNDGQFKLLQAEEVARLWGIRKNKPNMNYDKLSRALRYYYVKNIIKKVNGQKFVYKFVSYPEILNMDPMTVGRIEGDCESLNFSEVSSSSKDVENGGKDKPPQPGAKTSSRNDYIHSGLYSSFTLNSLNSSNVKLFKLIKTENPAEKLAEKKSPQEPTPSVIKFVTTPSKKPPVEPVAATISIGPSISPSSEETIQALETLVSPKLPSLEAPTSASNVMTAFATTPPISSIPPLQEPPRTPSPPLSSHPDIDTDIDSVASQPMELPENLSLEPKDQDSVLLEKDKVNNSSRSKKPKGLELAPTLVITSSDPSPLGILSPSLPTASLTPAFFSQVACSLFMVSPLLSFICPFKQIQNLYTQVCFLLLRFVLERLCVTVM
# Outline: as §1
# ETV2 = target: T4, ETV2 (Homo sapiens, UniProt O00321 1-342); conditions: protein: recombinant; tags: N-terminal GST; dsDNA, one strand shown
# T4 sequence: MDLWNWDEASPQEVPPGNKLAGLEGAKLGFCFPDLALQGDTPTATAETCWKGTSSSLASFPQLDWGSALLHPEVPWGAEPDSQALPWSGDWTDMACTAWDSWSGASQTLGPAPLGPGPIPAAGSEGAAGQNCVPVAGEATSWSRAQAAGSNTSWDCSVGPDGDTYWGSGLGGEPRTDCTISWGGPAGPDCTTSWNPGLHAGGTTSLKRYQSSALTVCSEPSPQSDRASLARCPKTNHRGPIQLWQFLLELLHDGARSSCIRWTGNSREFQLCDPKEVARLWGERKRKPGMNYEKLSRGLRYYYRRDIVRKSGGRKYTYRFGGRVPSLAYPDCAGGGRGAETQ
# Outline: as §1
# ELF3 = target: T5, ELF3 (Homo sapiens, UniProt P78545 1-371); conditions: protein: recombinant; tags: N-terminal GST; dsDNA, one strand shown
# T5 sequence: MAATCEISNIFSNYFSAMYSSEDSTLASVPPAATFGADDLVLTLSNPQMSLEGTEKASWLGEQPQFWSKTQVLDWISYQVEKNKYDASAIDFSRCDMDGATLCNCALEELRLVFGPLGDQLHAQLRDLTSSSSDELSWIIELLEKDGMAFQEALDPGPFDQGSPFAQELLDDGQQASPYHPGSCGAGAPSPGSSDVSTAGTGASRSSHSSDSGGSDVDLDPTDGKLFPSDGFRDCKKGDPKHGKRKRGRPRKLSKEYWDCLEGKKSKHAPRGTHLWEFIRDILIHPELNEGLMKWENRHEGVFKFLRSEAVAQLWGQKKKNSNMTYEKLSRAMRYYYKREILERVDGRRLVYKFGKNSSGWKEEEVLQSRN
# Outline: as §1
# CRX = CRX (Homo sapiens, UniProt O43186 1-299); conditions: protein: recombinant; tags: N-terminal GST; dsDNA, one strand shown
# Outline: as §1
# ETV1 = ETV1 (Homo sapiens, UniProt P50549 1-477); conditions: protein: recombinant; tags: N-terminal GST; dsDNA, one strand shown
# Outline: as §1
# ERF = target: T6, ERF (Homo sapiens, UniProt P50548 1-548); conditions: protein: recombinant; tags: N-terminal GST; dsDNA, one strand shown
# T6 sequence: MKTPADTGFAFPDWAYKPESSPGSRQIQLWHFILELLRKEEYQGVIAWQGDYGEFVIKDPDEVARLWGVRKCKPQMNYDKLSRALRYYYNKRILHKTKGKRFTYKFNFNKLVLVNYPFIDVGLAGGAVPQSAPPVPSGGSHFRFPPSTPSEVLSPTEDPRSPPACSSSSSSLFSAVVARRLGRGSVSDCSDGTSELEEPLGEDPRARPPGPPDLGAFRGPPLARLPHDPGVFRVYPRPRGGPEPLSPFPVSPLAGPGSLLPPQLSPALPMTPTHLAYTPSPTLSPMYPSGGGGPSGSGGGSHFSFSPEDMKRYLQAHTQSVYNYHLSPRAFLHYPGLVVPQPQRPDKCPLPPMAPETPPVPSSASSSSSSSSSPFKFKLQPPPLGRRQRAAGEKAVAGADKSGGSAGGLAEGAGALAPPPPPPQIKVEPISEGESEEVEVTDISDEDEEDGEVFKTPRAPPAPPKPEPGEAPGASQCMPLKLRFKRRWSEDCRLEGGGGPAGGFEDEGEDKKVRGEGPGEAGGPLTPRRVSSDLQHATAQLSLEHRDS
# Outline: as §1
# ETV3L = target: T7, ETV3L (Homo sapiens, UniProt Q6ZN32 1-361); conditions: protein: recombinant; tags: N-terminal GST; dsDNA, one strand shown
# T7 sequence: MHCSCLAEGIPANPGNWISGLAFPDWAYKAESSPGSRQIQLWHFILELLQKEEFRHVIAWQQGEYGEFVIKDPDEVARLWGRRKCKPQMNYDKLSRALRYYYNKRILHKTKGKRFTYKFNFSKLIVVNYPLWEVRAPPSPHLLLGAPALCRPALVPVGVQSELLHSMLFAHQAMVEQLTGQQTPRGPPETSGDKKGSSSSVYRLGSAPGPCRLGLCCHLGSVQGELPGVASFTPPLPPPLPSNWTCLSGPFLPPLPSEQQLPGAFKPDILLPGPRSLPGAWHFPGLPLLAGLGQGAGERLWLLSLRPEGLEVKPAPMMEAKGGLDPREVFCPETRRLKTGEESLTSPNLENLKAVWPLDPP
# Outline: as §1
# ETS2 = target: T8, ETS2 (Homo sapiens, UniProt P15036 1-469); conditions: protein: recombinant; tags: N-terminal GST; dsDNA, one strand shown
# T8 sequence: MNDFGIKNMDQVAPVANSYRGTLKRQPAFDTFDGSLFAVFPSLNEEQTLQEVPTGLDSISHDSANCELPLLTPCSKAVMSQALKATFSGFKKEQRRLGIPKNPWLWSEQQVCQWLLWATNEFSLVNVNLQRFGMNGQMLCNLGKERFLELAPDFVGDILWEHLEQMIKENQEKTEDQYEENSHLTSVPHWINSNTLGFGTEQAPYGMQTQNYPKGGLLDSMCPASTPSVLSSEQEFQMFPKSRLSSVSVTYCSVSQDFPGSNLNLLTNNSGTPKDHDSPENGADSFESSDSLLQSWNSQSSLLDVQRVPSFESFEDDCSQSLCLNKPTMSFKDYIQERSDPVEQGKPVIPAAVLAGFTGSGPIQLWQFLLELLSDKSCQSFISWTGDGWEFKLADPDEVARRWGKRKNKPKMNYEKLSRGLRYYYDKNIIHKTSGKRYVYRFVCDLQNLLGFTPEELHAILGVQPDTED
# Outline: as §1
# SPDEF = target: T9, SPDEF (Homo sapiens, UniProt O95238 1-335); conditions: protein: recombinant; tags: N-terminal GST; dsDNA, one strand shown
# T9 sequence: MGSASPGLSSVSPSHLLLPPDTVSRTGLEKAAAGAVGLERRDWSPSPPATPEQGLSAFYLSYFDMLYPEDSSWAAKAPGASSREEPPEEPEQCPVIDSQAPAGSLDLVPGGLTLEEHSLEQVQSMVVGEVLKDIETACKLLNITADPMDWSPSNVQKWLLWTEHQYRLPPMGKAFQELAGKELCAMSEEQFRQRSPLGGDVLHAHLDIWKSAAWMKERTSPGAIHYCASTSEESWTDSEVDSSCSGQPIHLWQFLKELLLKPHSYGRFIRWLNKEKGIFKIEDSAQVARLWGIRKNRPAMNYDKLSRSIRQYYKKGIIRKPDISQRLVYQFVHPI
# Outline: as §1
# ETV7 = target: T10, ETV7 (Homo sapiens, UniProt Q9Y603 1-341); conditions: protein: recombinant; tags: N-terminal GST; dsDNA, one strand shown
# T10 sequence: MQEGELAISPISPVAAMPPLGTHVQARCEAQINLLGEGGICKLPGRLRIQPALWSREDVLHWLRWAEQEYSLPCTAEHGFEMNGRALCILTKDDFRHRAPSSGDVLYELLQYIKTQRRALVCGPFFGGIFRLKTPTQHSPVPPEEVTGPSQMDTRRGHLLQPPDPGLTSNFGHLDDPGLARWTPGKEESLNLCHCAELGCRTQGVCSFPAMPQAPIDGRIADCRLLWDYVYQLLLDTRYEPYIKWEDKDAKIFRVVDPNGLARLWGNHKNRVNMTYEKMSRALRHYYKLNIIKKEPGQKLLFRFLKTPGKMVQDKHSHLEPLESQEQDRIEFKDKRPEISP
# Outline: as §1
# ELF5 = target: T11, ELF5 (Homo sapiens, UniProt Q9UKW6-2 1-255); conditions: protein: recombinant; tags: N-terminal GST; dsDNA, one strand shown
# T11 sequence: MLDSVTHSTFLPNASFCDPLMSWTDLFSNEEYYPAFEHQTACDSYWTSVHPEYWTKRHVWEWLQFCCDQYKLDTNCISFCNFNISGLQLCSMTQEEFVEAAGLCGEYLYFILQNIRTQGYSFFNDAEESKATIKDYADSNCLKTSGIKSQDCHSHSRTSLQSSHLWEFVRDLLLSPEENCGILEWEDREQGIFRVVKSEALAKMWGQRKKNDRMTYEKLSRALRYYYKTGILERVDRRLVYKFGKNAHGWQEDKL
# Outline: as §1
# ETV3 = target: T12, ETV3 (Homo sapiens, UniProt P41162-2 1-143); conditions: protein: recombinant; tags: N-terminal GST; dsDNA, one strand shown
# T12 sequence: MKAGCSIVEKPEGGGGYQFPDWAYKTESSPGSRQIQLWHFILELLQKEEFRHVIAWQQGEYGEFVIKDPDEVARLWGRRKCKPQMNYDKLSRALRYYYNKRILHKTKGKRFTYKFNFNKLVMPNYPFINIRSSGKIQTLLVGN
# Outline: as §1
# ETV6 = ETV6 (Homo sapiens, UniProt P41212 1-452); conditions: protein: recombinant; tags: N-terminal GST; dsDNA, one strand shown
# Outline: as §1
# ETV5, sequence (P41161 whole entry): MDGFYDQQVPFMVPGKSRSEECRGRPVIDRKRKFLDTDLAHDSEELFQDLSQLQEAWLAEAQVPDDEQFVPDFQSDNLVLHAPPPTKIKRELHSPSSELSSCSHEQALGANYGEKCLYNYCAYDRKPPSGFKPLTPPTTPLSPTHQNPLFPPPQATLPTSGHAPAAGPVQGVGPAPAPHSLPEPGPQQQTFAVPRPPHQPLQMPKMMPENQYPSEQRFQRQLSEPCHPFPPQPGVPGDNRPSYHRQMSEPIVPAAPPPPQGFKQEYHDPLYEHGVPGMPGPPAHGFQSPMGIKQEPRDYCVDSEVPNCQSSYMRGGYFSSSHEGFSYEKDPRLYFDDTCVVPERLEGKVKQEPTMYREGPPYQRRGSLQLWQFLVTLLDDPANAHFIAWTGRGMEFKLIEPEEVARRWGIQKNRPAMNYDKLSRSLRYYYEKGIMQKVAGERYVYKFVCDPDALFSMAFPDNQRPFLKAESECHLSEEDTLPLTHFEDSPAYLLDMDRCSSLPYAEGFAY
# HSF1, sequence (Q00613 whole entry): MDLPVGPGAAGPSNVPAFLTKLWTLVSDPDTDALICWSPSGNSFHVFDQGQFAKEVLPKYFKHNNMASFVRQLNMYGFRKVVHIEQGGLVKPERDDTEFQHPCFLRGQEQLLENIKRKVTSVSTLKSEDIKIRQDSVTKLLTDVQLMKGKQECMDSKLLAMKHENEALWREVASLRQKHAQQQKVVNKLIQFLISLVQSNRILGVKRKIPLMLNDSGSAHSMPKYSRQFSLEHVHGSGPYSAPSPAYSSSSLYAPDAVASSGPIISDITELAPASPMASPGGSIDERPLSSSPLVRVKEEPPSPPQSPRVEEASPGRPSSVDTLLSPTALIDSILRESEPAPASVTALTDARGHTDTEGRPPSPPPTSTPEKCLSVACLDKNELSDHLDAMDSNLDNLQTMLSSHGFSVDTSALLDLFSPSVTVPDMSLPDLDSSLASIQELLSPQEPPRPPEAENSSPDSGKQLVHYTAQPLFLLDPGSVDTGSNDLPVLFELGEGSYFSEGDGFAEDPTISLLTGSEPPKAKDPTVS
# ETV6, sequence (P41212 whole entry): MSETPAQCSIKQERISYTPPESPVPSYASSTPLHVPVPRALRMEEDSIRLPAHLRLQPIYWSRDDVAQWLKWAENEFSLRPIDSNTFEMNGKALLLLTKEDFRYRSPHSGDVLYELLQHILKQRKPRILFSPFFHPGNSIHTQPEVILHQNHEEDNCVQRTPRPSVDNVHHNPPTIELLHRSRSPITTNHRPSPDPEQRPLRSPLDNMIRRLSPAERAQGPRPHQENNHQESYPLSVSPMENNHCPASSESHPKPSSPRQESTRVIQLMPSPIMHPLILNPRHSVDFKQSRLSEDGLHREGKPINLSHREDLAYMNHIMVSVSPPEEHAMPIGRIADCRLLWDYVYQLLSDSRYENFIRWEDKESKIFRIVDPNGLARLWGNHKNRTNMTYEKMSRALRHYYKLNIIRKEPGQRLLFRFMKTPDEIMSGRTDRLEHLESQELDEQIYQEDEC
# ELF4, sequence (Q99607 whole entry): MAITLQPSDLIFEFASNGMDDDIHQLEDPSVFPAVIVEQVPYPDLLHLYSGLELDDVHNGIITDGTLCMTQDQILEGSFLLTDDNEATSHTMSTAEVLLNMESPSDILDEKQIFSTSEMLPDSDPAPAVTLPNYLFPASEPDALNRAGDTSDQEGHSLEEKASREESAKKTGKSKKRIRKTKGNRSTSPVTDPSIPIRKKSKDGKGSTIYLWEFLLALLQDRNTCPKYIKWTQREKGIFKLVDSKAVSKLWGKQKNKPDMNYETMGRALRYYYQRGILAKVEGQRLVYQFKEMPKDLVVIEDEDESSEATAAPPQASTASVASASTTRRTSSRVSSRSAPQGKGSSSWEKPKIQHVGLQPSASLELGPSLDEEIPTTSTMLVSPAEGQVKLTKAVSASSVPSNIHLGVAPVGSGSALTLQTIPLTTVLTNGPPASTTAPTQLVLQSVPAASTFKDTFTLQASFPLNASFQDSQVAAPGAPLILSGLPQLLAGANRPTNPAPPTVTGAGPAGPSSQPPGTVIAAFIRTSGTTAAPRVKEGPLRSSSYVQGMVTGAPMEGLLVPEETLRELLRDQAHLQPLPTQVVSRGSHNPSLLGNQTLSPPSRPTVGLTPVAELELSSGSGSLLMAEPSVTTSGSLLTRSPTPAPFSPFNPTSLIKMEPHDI
# CRX, sequence (O43186 whole entry): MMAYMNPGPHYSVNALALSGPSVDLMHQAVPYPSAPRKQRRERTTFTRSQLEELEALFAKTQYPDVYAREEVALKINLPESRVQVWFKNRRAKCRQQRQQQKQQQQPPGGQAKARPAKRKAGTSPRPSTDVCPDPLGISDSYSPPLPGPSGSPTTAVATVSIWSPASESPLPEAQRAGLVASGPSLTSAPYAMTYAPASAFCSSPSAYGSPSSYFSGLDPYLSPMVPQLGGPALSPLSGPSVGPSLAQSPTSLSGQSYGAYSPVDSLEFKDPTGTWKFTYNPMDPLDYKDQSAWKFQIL
# ETV1, sequence (P50549 whole entry): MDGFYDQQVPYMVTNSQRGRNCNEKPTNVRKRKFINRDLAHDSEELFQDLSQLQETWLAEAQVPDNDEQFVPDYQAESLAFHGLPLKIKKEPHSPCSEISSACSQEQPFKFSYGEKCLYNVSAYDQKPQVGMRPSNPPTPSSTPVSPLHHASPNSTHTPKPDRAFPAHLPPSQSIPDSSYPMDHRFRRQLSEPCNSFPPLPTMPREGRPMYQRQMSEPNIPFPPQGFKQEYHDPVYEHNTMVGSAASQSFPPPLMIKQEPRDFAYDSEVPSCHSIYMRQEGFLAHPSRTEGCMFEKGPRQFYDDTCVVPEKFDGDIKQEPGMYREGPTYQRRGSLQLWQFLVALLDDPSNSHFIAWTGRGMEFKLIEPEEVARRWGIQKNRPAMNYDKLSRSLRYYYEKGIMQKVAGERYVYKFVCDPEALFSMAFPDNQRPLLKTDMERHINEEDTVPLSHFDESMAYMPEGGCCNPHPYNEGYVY
sequence,measurement,setting,value
TTCAAT,binding signal,FEV,"1.31 fold enrichment (6-mer frequency, TF over GST control)"
same,binding signal,ETV5,"1.32 fold enrichment (6-mer frequency, TF over GST control)"
same,binding signal,HSF1,"1.27 fold enrichment (6-mer frequency, TF over GST control)"
same,binding signal,SPIC,"1.43 fold enrichment (6-mer frequency, TF over GST control)"
same,binding signal,ELF4,"1.33 fold enrichment (6-mer frequency, TF over GST control)"
same,binding signal,ELK4,"1.42 fold enrichment (6-mer frequency, TF over GST control)"
same,binding signal,ETV2,"1.43 fold enrichment (6-mer frequency, TF over GST control)"
same,binding signal,ELF3,"1.36 fold enrichment (6-mer frequency, TF over GST control)"
same,binding signal,CRX,"1.38 fold enrichment (6-mer frequency, TF over GST control)"
same,binding signal,ETV1,"1.45 fold enrichment (6-mer frequency, TF over GST control)"
same,binding signal,ERF,"1.32 fold enrichment (6-mer frequency, TF over GST control)"
same,binding signal,ETV3L,"1.47 fold enrichment (6-mer frequency, TF over GST control)"
same,binding signal,ETS2,"1.42 fold enrichment (6-mer frequency, TF over GST control)"
same,binding signal,SPDEF,"1.32 fold enrichment (6-mer frequency, TF over GST control)"
same,binding signal,ETV7,"1.3 fold enrichment (6-mer frequency, TF over GST control)"
same,binding signal,ELF5,"1.26 fold enrichment (6-mer frequency, TF over GST control)"
same,binding signal,ETV3,"1.37 fold enrichment (6-mer frequency, TF over GST control)"
same,binding signal,ETV6,"1.35 fold enrichment (6-mer frequency, TF over GST control)"

# — PMC7862700, “An all-to-all approach to the identification of sequence-specific readers for epigenetic DNA modifications on cytosine”
